KLK7 zymogen act: proKLK7 zymogen activators, primary screen, biochemical, fluorescence intensity. activation, % at 7 µM. actives 0.9% (n = 370,000). AID 652039, 2013. purified proKLK7, EDANS-DABCYL substrate fluorescence; 100% is mature enzyme control, 0% vehicle;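 active = activation above the mean of all tested compounds plus 3 SD, computed per campaign excluding outliers beyond control limits, cut at about 13% in these data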
Neddylation inh: inhibitors of cullin neddylation, primary screen, biochemical, TR-FRET, uHTS, NAE and Ubc12; NEDD8-conjugating enzyme Ubc12 (Homo sapiens) + NEDD8-activating enzyme E1 regulatory …; calls only at 25 µM; actives 0.58% (n = 360,000); AID 651699, 2012; in the data active = inhibition above about 36%
FAS TE block: FAS thioesterase domain inhibitors, primary screen, biochemical, fluorescence intensity, uHTS; actives 0.67% (n = 360,000); inhibition, % at 15 µM; Fatty acid synthase (Homo sapiens), P49327; recombinant FAS-TE, OMFH fluorogenic substrate, fluorescence endpoint;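 active = compounds whose normalised, plate-corrected inhibition of enzyme fluorescence in the single-dose primary screen is 50% or more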;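 note: 0% = DMSO with enzyme and 100% = substrate without enzyme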
Target sequence (P49327 whole entry, looked up, the tested form may be a part): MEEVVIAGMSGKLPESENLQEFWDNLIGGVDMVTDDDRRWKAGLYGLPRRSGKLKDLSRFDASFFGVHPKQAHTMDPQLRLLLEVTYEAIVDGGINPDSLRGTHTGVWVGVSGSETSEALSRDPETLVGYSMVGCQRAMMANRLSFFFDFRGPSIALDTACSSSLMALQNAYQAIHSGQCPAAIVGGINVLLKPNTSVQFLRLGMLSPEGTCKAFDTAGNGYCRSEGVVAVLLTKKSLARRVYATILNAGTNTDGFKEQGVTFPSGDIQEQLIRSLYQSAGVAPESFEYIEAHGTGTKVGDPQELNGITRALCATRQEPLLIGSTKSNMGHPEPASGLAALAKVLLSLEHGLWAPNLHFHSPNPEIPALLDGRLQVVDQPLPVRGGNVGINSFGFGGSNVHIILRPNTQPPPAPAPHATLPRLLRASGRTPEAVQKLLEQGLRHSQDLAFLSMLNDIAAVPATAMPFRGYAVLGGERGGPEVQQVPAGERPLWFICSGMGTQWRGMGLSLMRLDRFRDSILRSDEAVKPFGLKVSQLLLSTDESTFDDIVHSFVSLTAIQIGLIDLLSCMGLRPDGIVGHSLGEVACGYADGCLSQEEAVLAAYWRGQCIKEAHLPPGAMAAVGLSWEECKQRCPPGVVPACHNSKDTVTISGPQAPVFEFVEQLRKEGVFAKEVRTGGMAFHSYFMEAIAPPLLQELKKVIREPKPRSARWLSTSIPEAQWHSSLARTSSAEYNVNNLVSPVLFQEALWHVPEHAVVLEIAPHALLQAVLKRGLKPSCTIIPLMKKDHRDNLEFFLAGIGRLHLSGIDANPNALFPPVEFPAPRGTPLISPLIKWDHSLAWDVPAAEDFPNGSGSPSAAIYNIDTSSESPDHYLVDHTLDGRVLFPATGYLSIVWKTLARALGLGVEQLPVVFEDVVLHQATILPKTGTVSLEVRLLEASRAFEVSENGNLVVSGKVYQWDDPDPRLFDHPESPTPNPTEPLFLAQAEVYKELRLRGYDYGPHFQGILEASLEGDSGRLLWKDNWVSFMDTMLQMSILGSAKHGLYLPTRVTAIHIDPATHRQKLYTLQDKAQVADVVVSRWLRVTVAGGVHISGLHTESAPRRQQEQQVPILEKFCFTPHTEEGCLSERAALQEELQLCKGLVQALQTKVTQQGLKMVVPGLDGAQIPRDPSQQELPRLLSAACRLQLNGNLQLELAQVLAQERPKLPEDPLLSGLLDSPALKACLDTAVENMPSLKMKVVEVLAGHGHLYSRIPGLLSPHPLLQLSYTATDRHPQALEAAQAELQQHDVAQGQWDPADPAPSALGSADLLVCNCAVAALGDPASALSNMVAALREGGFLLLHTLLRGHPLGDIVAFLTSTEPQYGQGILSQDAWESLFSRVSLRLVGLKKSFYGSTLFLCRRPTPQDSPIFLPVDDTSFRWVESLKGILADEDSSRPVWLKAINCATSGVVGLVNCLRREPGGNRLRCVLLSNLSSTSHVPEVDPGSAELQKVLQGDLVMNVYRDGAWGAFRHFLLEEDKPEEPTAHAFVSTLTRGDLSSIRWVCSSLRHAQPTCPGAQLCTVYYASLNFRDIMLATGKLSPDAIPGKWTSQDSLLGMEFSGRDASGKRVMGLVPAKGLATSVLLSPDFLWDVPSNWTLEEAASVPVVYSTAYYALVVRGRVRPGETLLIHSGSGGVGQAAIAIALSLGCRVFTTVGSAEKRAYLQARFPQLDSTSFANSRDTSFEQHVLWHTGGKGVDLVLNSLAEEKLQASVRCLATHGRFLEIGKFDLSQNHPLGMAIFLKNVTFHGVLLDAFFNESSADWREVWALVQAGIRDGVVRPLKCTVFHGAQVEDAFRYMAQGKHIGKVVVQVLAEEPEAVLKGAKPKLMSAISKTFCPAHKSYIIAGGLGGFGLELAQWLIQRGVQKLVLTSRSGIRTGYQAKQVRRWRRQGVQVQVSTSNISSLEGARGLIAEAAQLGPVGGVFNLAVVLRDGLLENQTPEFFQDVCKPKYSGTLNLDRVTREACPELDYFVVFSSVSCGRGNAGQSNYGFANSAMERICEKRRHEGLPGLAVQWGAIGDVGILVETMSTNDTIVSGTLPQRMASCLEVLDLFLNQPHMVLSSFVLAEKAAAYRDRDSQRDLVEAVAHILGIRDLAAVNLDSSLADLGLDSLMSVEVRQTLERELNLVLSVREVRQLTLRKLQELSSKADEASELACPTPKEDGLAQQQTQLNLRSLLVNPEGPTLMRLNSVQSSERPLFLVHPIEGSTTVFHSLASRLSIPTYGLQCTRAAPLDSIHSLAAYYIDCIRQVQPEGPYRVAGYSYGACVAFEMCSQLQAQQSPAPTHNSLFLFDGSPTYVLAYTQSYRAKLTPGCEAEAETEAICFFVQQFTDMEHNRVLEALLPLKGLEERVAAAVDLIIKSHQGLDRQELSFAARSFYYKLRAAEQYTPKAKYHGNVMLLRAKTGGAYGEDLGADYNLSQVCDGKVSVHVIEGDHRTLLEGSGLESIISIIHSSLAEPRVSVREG
PfG6PD inh: PfG6PD enzyme inhibitors, primary screen, biochemical, fluorescence intensity, uHTS; AID 504690, 2011; inhibition, % at 20 µM; actives 0.78% (n = 350,000); PfGluPho enzyme, NADPH resazurin-diaphorase fluorescence; glucose-6-phosphate dehydrogenase-6-phosphogluconolactonase (Plasmodium falciparum 3D7);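 active = inhibition reaching at least a set limit at 20 µM in the primary screen, cut at about 59% in these data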;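 note: 0% = DMSO wells with substrate and 100% = DMSO wells lacking glucose-6-phosphate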
FAS-TE inh conf: FAS thioesterase domain inhibitors, confirmation, biochemical, fluorescence intensity, single concentration | shares compounds with FAS TE block | recombinant FAS-TE, OMFH fluorogenic substrate | inhibition, % at 15 µM | actives 45% (n = 2,300);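 active = compounds inhibiting the enzyme by at least 50% at 15 µM in any one of the replicates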;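 note: 0% = enzyme with DMSO only and 100% = wells lacking enzyme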
* marks the source's active call; other numbers are inactive results; i = inactive; x = no result given. A selection: hits, their analogues and other compounds. The true share with any hit is near 2.7%.

SMILES	KLK7 zymogen act	Neddylation inh	FAS TE block	PfG6PD inh	FAS-TE inh conf
CN(C)CCCNC(=O)CC1C[C@H](C(=O)N2CCCCC2)[C@@]2(CCc3ccccc3)c3[nH]c4ccccc4c3CCN2C1=O (stereo not given in full)	0	i	8	-5	x
CCCCC[n+]1ccn(-c2nc3ccccc3nc2[N-]S(=O)(=O)c2ccccc2)c1	-1	i	-3	0	x
CCc1ccc(OCC(=O)N2c3ccccc3CCc3ccccc32)cc1	0	i	52*	5	22
C#CCNC(=O)C[C@H]1C[C@@]2(C(=O)OC)C(=C[C@H](C3CCCC3)O[C@@H]2C)N(CCC2=CCCCC2)C1=O	0	x	x	x	x
O=S1(=O)N[C@H](Cc2ccccc2)COc2cc(F)ccc21	0	x	x	x	x
COC(=O)c1ccc2c(=O)n(-c3ccccc3)c(SCN3C(=O)c4ccccc4C3=O)nc2c1	0	i	62*	-1	3
O=C(NCc1ccc(F)cc1)C(C(=O)NCc1ccc(F)cc1)c1ncc(C(F)(F)F)cc1Cl	0	i	58*	-15	62*
CC(NC(=O)CC(c1ccccc1)c1cc(Cl)ccc1O)c1ccccc1 (stereo not given)	0	i	50*	13	48
COCCNC(=O)C(c1ccc(C)o1)N(C(=O)c1snc(C(N)=O)c1N)c1ccc(C)c(C)c1 (stereo not given)	0	i	-5	21	x
COc1ccc(S(=O)(=O)N2CCN(C(=O)CSc3nc4ccccc4nc3N3CCCCC3)CC2)cc1	0	x	x	x	x
COc1cc(C(=O)Oc2ccccc2/C=N/NC(=O)c2ccc(Cl)cc2)cc(OC)c1OC	0	i	54*	-28	22
Cc1ccc(S(=O)(=O)N2CCOCC2)cc1NC(=O)CSc1ccc(Cl)cc1	1	i	7	0	x
O=C(Nc1nc(-c2ccc3ccccc3c2)cs1)C1CCN(S(=O)(=O)c2cccs2)CC1	1	i	88*	0	7
COc1ccc(NCC(=O)N/N=C/c2cc([N+](=O)[O-])ccc2N2CCCC2)cc1	0	i	30	34	x
O=C(Cc1ccccc1)NCC(=O)OCC(=O)c1cccc([N+](=O)[O-])c1	0	i	-5	-16	x
Cc1ccc(NC(=O)CN2C(=O)CSc3ccc(S(=O)(=O)N4CCCCC4)cc32)cc1	0	i	56*	-2	42*
COC(=O)c1[nH]c2ccccc2c1NC(=O)CN1CCN(C/C=C/c2ccccc2)CC1	0	i	2	9	x
Cn1c(-c2ccccc2)cnc1NCc1cccc([N+](=O)[O-])c1	0	i	71*	22	67*
Cc1cccc(-c2nnc(SCC(=O)N3c4ccccc4CCc4ccccc43)n2C)c1	-1	i	-4	-4	x
COc1ccc(C(=O)OCC(=O)Nc2ccccc2)cc1[N+](=O)[O-]	0	i	62*	-4	46*
COc1cc(OC)c2c(-c3ccccc3)cc(=O)oc2c1C(CC(=O)N1CCN(c2ccccc2)CC1)c1ccc(N(C)C)cc1 (stereo not given)	-1	i	70*	17	14
NNC(=O)c1cc2c(s1)-c1cc(Cl)ccc1SC2	6	x	-3	1	x
Cc1cc(NC(=O)c2ccc(NS(=O)(=O)c3ccccc3)cc2)no1	0	x	x	x	x
Fc1ccc(-c2n[nH]c(=S)n2N=Cc2ccc(-c3ccccc3)cc2)cc1	0	x	x	x	x
COc1ccccc1N1C(=O)C2CC(C)=C(C)CC2C1=O (stereo not given)	0	i	-6	9	x
SMILES	KLK7 zymogen act	Neddylation inh	FAS TE block	PfG6PD inh	FAS-TE inh conf
O=C1NC(Cc2ccccc2)c2nc3ccc(Cl)cc3c(=O)n2-c2cc3ccccc3cc21 (stereo not given)	-4	i	78*	-12	11
CC(Cl)C(=O)N1CCC(C(=O)NCC2COc3ccccc3O2)CC1 (stereo not given)	0	x	x	x	x
CC(C(N)=O)N1C(=O)c2cccc3cccc1c23 (stereo not given)	3	i	-8	19	x
O=C(COc1ccc2c3c(c(=O)oc2c1)CCC3)N1CCCC1	-3	i	-3	18	x
COc1cc(C)ccc1C(=O)N1CCC(Oc2cccnc2)CC1	0	x	x	x	x
O=C(Nc1ccc2c(c1)OCCO2)C(c1cc2ccccc2o1)N1CCN(c2ccc(C(F)(F)F)cn2)CC1 (stereo not given)	-2	i	55*	x	18
Cc1ccc(C(NC(=O)/C=C\c2ccc3c(c2)OCO3)C(=O)Nc2ccc3c(c2)OCO3)cc1 (stereo not given)	-1	i	55*	-11	22
NS(=O)(=O)c1ccc2c(c1)C(=NO)c1cc(S(N)(=O)=O)ccc1-2	5	i	-28	11	x
CCOC(=O)c1csc(NC(=O)CSc2nnnn2-c2ccc(OC)cc2)n1	0	i	2	-18	x
COC(=O)c1ccccc1NC(=O)c1nc(S(=O)(=O)Cc2ccccc2)ncc1Cl	0	i	54*	24	35
CCOC(=O)/C=c1\s/c(=C\c2c(OCC)ccc3ccccc23)c(=O)n1CC(=O)NCC1CCCO1 (stereo not given)	-4	i	14	5	x
CC(C)(C)c1nc2scc(-c3cccs3)c2c(=O)o1	0	i	58*	1	56*
O=C(OCc1csc(Nc2ccccc2)n1)c1ccc(Cl)cc1	-1	i	52*	30	14
COC(=O)c1nn(-c2cccc(C(F)(F)F)c2)ccc1=O	0	i	-2	7	x
COC1=C(OC)C(=O)C(CCCCCCCCCCO)=C(C)C1=O	0	i	-4	x	x
CC(C)C(=O)N1CCC2(CC1)Oc1ccc(Cl)cc1C(=O)C21CC(c2ccc(Cl)cc2)=NO1 (stereo not given)	-1	i	50*	3	8
c1ccc(Sc2ccncc2)cc1	0	i	-5	12	x
CCOc1ccccc1N1CCN(C(=S)NC(=O)C23CC4CC(CC(C4)C2)C3)CC1	-1	i	51*	-14	15
COc1ccc([C@@H]2[C@@H]3C(=O)N(C(C)(C)C)C(=O)[C@@H]3[C@]3(Cc4ccc(Cl)cc4)C(=O)N(c4cccc(C)c4)C(=O)N23)cc1	1	i	83*	-7	39
Cc1nc(Sc2ccc(Br)cc2)c(C#N)c(C)c1[N+](=O)[O-]	0	i	61*	-6	35
C/C(C=NNC(=O)CSc1nnc(-c2ccc(Cl)cc2)n1-c1ccccc1)=C\c1ccccc1	0	x	x	x	x
N/C(=N\OC(=O)CCCc1ccccc1)c1cccc([N+](=O)[O-])c1	0	i	50*	10	63*
CCOC(=O)C1CCN(S(=O)(=O)c2ccc(OC)c(OC)c2)CC1	0	i	-14	2	x

Bioassay records from PubChem.
